AmpC nodet inh: Promiscuous and Specific Inhibitors of AmpC Beta-Lactamase (assay without detergent); 71,000 compounds, 1.8% hits; Potency, µM (top dose mostly 28.7 µM), for inactives: at the top dose activity change, negative = inhibition; P00811; AmpC nitrocefin hydrolysis, absorbance 480 nm, no detergent; further: % of control where 0% means no effect
Target sequence (P00811 whole entry, looked up): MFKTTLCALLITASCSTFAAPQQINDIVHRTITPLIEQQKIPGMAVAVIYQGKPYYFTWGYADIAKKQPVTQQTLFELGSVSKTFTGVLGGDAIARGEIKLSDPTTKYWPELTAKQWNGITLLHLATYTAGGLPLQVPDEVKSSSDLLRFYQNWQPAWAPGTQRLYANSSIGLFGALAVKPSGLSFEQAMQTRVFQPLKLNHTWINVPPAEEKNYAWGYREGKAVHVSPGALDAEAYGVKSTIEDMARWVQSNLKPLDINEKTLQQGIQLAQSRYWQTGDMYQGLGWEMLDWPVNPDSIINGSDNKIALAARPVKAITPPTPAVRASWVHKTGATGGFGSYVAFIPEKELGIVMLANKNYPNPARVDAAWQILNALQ
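AmpC, 20 mM phosphate pH 7.0; 15 min cpd preinc, RT; start with nitrocefin (800 uM stock); A480 kinetic read, 20 s intervals, 4 min. No-enzyme wells = negative control.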
Prx2 Sm inh: Schistosoma Mansoni Peroxiredoxins (Prx2); Potency, µM; 65,000 compounds, 0.07% hits; S. mansoni Prx2 activity coupled to TGR/GSH (TGR is thioredoxin glutathione reductase), NADPH fluorescence loss, qHTS; Schistosoma mansoni peroxiredoxin 2 (Prx2)
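Purified S. mansoni TGR and Prx2 in pH 7.4 phosphate buffer with EDTA and Tween-20 were preincubated with compounds for 15 min. Further NADPH/GSH was added, then a 2.5 mM H2O2 aliquot initiated turnover, followed kinetically by NADPH fluorescence.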
AmpC det inh: Promiscuous and Specific Inhibitors of AmpC Beta-Lactamase (assay with detergent); AID 584, 2007; 71,000 compounds, 0.09% hits; P00811; purified AmpC, nitrocefin hydrolysis with detergent; Potency, µM (top dose mostly 28.7 µM), for inactives: at the top dose activity change, negative = inhibition; active means well fitted curve in the direction sought with a large enough effect; inconclusive means small, poorly fitted or top-dose-only effect; further: on the % scale 0 is the no-effect control and ±100 the full control effect
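E. coli AmpC (5.3 nM) in 20 mM phosphate pH 7.0 with 0.01% Triton X-100, preincubated 15 min RT with compound; nitrocefin (2 uL of 800 uM stock) hydrolysis followed by 480 nm absorbance every 20 s over 4 min.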
Anthrax LT inh: qHTS Assay for Anthrax Lethal Toxin Internalization; Cells, anthrax lethal toxin internalization, FRET ratio (460/530); Potency, µM (titrated, usually from 40 µM), inactives show at the highest dose activity change, negative = inhibition, most hits filed as inhibitors; 70,000 compounds, 0.67% hits; AID 912, 2007; further: on the % scale 0 is the no-effect control and ±100 the full control effect; nearly all actives have a fitted effect of over 50% in size
Starred values were filed as active, the others as inactive; ? = inconclusive; / = no result shown; ! = not confirmed by another sample; [ ] = another dose, or the depositor's remark. Sampled rows, rich in hits. Any-hit rate of the full collection: about 2.4%. Unless noted, the call rests on the fitted dose curve. Potency means the concentration at half of the fitted maximal effect.

SMILES | AmpC nodet inh | Prx2 Sm inh | AmpC det inh | Anthrax LT inh
CN(C)c1ccc(-c2cc(NCc3ccccc3)ncn2)cc1 | 21.1% | >57 | 11.4% | ?
COc1ccc2[nH]cc(CCNC(=O)C3CCCNC3=O)c2c1 (configuration not stated) | 2.51µM*[single pt active] | >57 | 9.9% | -2.4%
O=C(Cn1cnnn1)OCC(=O)c1ccc(Cl)s1 | 12.6µM* | >57 | 7.6% | -5.9%
c1csc(Cn2c(-c3cccs3)nc3ccccc32)c1 | -6.3% | >57 | -2.7% | -1.3%
C[C@H]1[C@H](C)CC[C@@]2(C(=O)O)CC[C@]3(C)C(=CC[C@@H]4[C@@]5(C)CC[C@H](O)C(C)(C)[C@@H]5CC[C@@]43C)[C@@H]12 | 1.1% | >57 | -1.2% | 7.94µM*
C[C@H]1C2=C3C(CC[C@H]4C(OCc5ccc(F)cc5C(F)(F)F)OC[C@](C)([C@@H]34)N(C(=O)OC(C)(C)C)C2)C(CO)C1CO (some centres not stated) | 145.4% | >57 | -3.2% | ?
COc1ccccc1S(=O)(=O)Cc1ccc(C(=O)NC2CCCCC2)o1 | 11.7% | >57 | -1.0% | -8.9%
O=S(=O)(c1ccccc1)N1CCC[C@@]2(CCN(Cc3ccccc3)C2)C1 | 26.2% | >57 | 0.8% | ?
N#C[C@H](c1ccccc1)N1CCCN([C@@H](C#N)c2ccccc2)C1c1ccccc1O (some centres not stated) | -1.2%[5.75 µM] | >57 | -7.1%[5.75 µM] | -3.9%[8 µM]
CCc1cc2c(c(CC)n1)CCC(=O)N2Cc1ccc(-c2ccccc2-c2nn[nH]n2)cc1 | 26.3% | >57 | -3.1% | ?
Clc1ccccc1-c1nccc(NCc2cccs2)n1 | -3.7% | >57 | -0.4% | -5.9%
OC[C@H]1CCCN2CCCC[C@@H]12 | 2.6% | >57 | -0.2% | -3.0%
COc1ccc(OC)c(C2CC(=O)N3CN(c4ccccc4)CSC3=C2C#N)c1 (configuration not stated) | 8.4% | >57 | 13.0% | -15.0%
c1ccc([C@H](c2cccc3c2ccc2ccccc23)[C@H](c2ccccc2)c2cccc3c2ccc2ccccc23)cc1 | -13.5%[5.75 µM] | >57 | -2.2%[5.75 µM] | 2.9%[8 µM]
Fc1ccc(C2CC(c3ccccc3)Nc3ncnn32)cc1 (configuration not stated) | 3.98µM*[single pt active] | >57 | 14.3% | -11.1%
COc1ccc(OC)c(CN2C(=O)c3ccccc3C2C(=O)NCc2cccnc2)c1 (configuration not stated) | 3.98µM*[single pt active] | >57 | 11.4% | 0.9%
CC1CC(C)CN(CCCNC(=O)CC2Oc3ccccc3NC2=O)C1 (configuration not stated) | 3.98µM*[single pt active] | >57 | 11.4% | -9.0%
CCC(C)NC(=O)CS(=O)Cc1nc(-c2ccccc2C)oc1C (configuration not stated) | 3.98µM*[single pt active] | >57 | 11.2% | -11.4%
O=C(NCCN1CCCC1)C1(S(=O)(=O)c2ccc(Cl)cc2)CC1 | -3.8% | >57 | -3.8% | -0.5%
O=C=Nc1ccc(Cc2ccc(N=C=O)cc2)cc1 | 15.8µM* | / | 8.7% | -9.3%
Cc1nc2ccc(S(=O)(=O)NC(CC(C)C)C(=O)O)cc2s1 (configuration not stated) | 1.0% | >57 | 9.0% | -5.2%
O=C(CSc1nnc(Cc2cc(=O)[nH]c(=O)[nH]2)n1-c1ccc(Cl)cc1)NC1CCCC1 | 3.98µM*[single pt active] | >57 | 9.2% | 3.5%
O=C(Cn1cc2c(n1)CCCC2)Nc1ccccc1Br | 3.98µM*[single pt active] | >57 | 10.7% | -18.6%
O[C@H]([C@H](O)[C@@H](O)c1nc2ccccc2[nH]1)[C@@H](O)c1nc2ccccc2[nH]1 | -0.1%[5.75 µM] | >57 | -6.6%[5.75 µM] | -10.5%[8 µM]
C/C(CCN1CCCCc2nc(C)c(C)cc21)=N\OC[C@@H](O)[C@@H]1O[C@@H]2OC(C)(C)O[C@@H]2[C@H]1O | / | / | / | 1.7%[8 µM]
SMILES | AmpC nodet inh | Prx2 Sm inh | AmpC det inh | Anthrax LT inh
Cc1ccc(Cn2c(SCC(=O)Nc3cc(C)on3)nc3ccccc3c2=O)cc1 | 12.6µM*[single pt active] | >57 | -1.1% | 11.3%
Cc1nc2cnc(N3CCNCC3)nc2n(-c2ccccc2)c1=O | 23.8% | >11.4 | -0.5% | -7.2%
COC(=O)CS(=O)(=O)c1nnc([C@H](Cc2ccccc2)NC(=O)OC(C)(C)C)o1 | ? | ? | 3.98µM* | /
CCOC(=O)N1CCC(NC(=O)CN2C(=O)CCSc3ccccc32)CC1 | 3.98µM*[single pt active] | >57 | 11.3% | 3.8%
CCOC(=O)OCC | -5.3% | / | 6.4% | -0.6%
COc1ccc(C2CC(=O)N3CN(c4ccccc4F)CSC3=C2C#N)cc1OC (configuration not stated) | 0.6% | >57 | 13.3% | 9.7%
CN(C)c1ccc(C(=O)Nc2nc3c(s2)CCCC3)cc1 | 3.8% | >57 | -2.2% | 12.6µM*
CCc1ccc(N(CC(=O)NC2CCCCC2)S(=O)(=O)c2c(C)noc2C)cc1 | 3.98µM*[single pt active] | >57 | 11.9% | -24.2%
CCCNC(=O)OC[C@@H]1O[C@H](CCO/N=C\c2ccc(C(=O)N3[C@H](c4ccc(C)cc4)[C@@H](C)CC[C@H]3C(=O)OC)cc2)C=C[C@@H]1Oc1ccc(OC)cc1 | / | / | / | 4.4%[8 µM]
COc1ccccc1S(=O)(=O)Cc1ccc(C(=O)N2CCOCC2)o1 | 3.16µM*[single pt active] | >57 | 13.2% | -0.5%
COc1ccc(Cl)cc1NC(=O)CSc1ncnc2c1oc1ccccc12 | 12.6µM*[single pt active] | >57 | -2.6% | ?
NNS(=O)(=O)c1cc(C(=O)O)cc(C(=O)O)c1 | 2.1%[5.75 µM] | >57 | -1.2%[5.75 µM] | 2.4%[8 µM]
CC(NC(=O)CCNS(=O)(=O)c1ccc2c(c1)c(=O)n(C)c(=O)n2C)c1ccccc1 (configuration not stated) | 8.6% | >57 | 3.8% | -22.1%
CN(C)CCCN1C(=O)CSC1c1ccccc1 (configuration not stated) | 3.16µM*[single pt active] | >57 | 10.7% | -12.4%
CC(C)CN(CCCNC(=O)CC1Oc2ccccc2NC1=O)CC(C)C (configuration not stated) | -9.8% | >57 | -6.5% | -2.7%
CC(=O)c1ccc(C2C=CC(Oc3ccc(-c4ccccc4)cc3)C(CO)O2)cc1 (configuration not stated) | / | / | / | -5.7%[8 µM]
CC1CCN(S(=O)(=O)c2ccc3c(c2)oc(=O)n3CC(=O)NCc2ccc3c(c2)OCO3)CC1 | 3.98µM* | >57 | 4.1% | ?
COC(=O)c1cccc(C(=O)Nc2ccc(C)cc2)n1 | 23.1% | >57 | -3.7% | 5.01µM*
C=CC1=C(C(=O)O)N2C(=O)[C@@H](NC(=O)/C(=N\OCC(=O)O)c3csc(N)n3)[C@@H]2SC1 | 0.316µM* | >57 | 0.2µM* | 3.0%[3.58 µM]
Cc1cc(-c2cc(C)c(O)c(C(C)(C)C)c2)cc(C(C)(C)C)c1O | -3.9%[5.75 µM] | >57 | -2.3%[5.75 µM] | 2.51µM*
Cc1ccc(C2CC(c3cccc(Cl)c3)n3nc(N)nc3N2)cc1 (configuration not stated) | 71.4% | >57 | 9.0% | -10.2%
Oc1ccc([C@@H]2CNCc3sccc32)cc1O | -7.8% | >57 | -4.5% | 0.0%
Cc1c(Cl)cccc1NC(=O)c1cc(-c2ccc(O)cc2)on1 | 12.6µM*[single pt active] | >57 | 3.1% | ?
CN(C)c1oc(-c2ccccc2F)nc1C#N | 3.98µM*[single pt active] | >57 | 12.7% | -3.2%
CSc1nnc(Cc2cc(=O)[nH]c(=O)[nH]2)n1-c1cccc(C)c1 | -16.1% | >57 | 6.6% | -5.9%

Bioassay records from PubChem.
